# Source: PubChem BioAssay AID709 (SRMLSC, 2007)
# The whole screen tested about 65,000 compounds, of which about 3,600 (5.5%) were called active. What follows is part of a selection rich in actives, with near analogues and random picks from the rest. Unmarked numbers belong to inactive results.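 The calls were made as follows: active = at 10 µM, mean starting fluorescence two-fold or more over control wells; inactive = the rest.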
# Test: intrinsic fluorescence of library compounds, ex339/em460 – biochemical, MLSMR library, data from DPM-DC assay, artefact control, profiling panel (AID 709);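 also: signal is the first read of a kinetic run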
# Settings: compound autofluorescence, ex339/em460 nm, NADH buffer; at 10 µM; hits give high values; 1 = no-compound wells, NADH background
row,Compound,fluorescence fold increase
1,CCOc1ccccc1-n1c(SCC(=O)NCc2ccco2)nnc1-c1ccncc1,1.07
2,CC(C)C1C2=C(CC(C)(C)CC2=O)ON1c1ccccc1 (stereo unspecified),1.9
3,CCCC(=O)Nc1cc(OCC)c(NC(=O)NC2CCCCC2)cc1OCC,1.11
4,O=C(NCc1ccc(Cl)cc1)c1cc2c(nc3sccn32)s1,2.6 (active)
5,COc1ccc(OCC(=O)N2CCOCC2)cc1,1.05
6,COc1ccc(C(=O)NCCc2ccc(S(N)(=O)=O)cc2)cc1OC,1.15
7,Cc1ccc(-n2nc3cc(Cl)c(NC(=O)c4ccco4)cc3n2)cc1,1.84
8,COCCn1c(C)cc(C(=O)CSc2ncnc3sc4c(c23)CCC4)c1C,1.55
9,O=c1c2cc3c(=O)n(CC4CCCO4)c(=O)c3cc2c(=O)n1CC1CCCO1 (stereo unspecified),1.07
10,CC(=O)Oc1ccc2c(C)c(CC(C)O)c(=O)oc2c1 (stereo unspecified),3.67 (active)
11,O=C(Nc1ccccc1)Nc1ccccc1C(=O)NCc1ccco1,1.65
12,Cc1ccc2c(c1)c1ncnc(N3CCc4ccccc4C3)c1n2C,3.33 (active)
13,O=C(NCc1ccccn1)c1cnc2sccn2c1=O,2.7 (active)
14,Cn1c(=O)[nH]c(=O)c2c1nc(CN1CCN(c3ccccc3F)CC1)n2CCc1ccccc1,1.09
15,CN(c1nc2ccccc2n2c(-c3ccco3)nnc12)S(=O)(=O)c1ccccc1,2.86 (active)
16,Cc1ccc2c(c1)c1ncn(CCC3=CCCCC3)c(=O)c1n2C,2.08 (active)
17,O=C(NCc1ccco1)c1cc(-c2cccnc2)nc2ccc(Cl)cc12,1.17
18,COc1cc(OC)c(C(=O)NC2CC(C)(C)NC(C)(C)C2)cc1OC,1.16
19,COc1ccc(N2CCN(C(=O)CSc3nc4cc(OC)c(OC)cc4cc3C#N)CC2)cc1,1.03
20,CC1=Nn2c(nnc2-c2ccccc2)SC1,1
21,COc1ccc(CN2CC(C(=O)NCCN3CCN(c4ccccc4F)CC3)CC2=O)cc1 (stereo unspecified),1.08
22,O=C(Nc1nncs1)c1ccccc1NS(=O)(=O)c1cccs1,2.5 (active)
23,NC(=NC(=O)c1ccccc1)C1=C(O)CCC1=O,1.14
24,N#Cc1nc(COc2ccc(-c3ccccc3)cc2)oc1NCc1cccnc1,1.07
25,COCCNC(=O)CSc1nc2c(n1-c1ccccc1)CCCC2,1.16
26,CCN1CCCC1CNc1ncnc2c1[nH]c1ccc(F)cc12 (stereo unspecified),3.05 (active)

row,Compound,fluorescence fold increase
1,COc1cccc(-c2nnc(N(C)C(=O)c3ccno3)s2)c1,1.38
2,CCc1nnc(NC(=O)CSc2nnc(COc3ccc(C#N)cc3)n2-c2ccccc2)s1,1.27
3,Cc1c(C(=O)N2CCOCC2)[nH]c2ccc(OCc3ccccc3)cc12,1.13
4,O=C(CS(=O)(=O)Cc1ccccc1)Nc1cccnc1,1.1
5,CCOC(=O)C1CCN(C(=O)CSc2cc(=O)n(C)c3ccccc23)CC1,1.32
6,COc1ccccc1N1CCN(Cc2ccc(OC)c3ccccc23)CC1,1.12
7,Cc1cc(C)cc(N(CC(=O)Nc2c(C)n(C)n(-c3ccccc3)c2=O)S(C)(=O)=O)c1,1.04
8,COC(=O)c1ccccc1NC(=O)c1ccccc1NS(C)(=O)=O,1.13
9,C=CCn1c2ccccc2c2nnc(SC(CC)C(=O)Nc3nc(C)c(C(=O)OCC)s3)nc21 (stereo unspecified),1.22
10,COc1ccc(S(=O)(=O)N(CCCN2CCCC2=O)Cc2cc3c(C)ccc(C)c3[nH]c2=O)cc1,1.97
11,O=C(NCCC1=CCCCC1)C1CCN(Cc2cnn(-c3ccccc3)c2-n2cccc2)CC1,1.16
12,O=C1NC2(CCCCC2)N=C1c1ccccc1,1.08
13,C=CCNC(=O)CCCOc1cccc(C)c1,1.09
14,CCN(Cc1cc2cc(C)ccc2[nH]c1=O)S(=O)(=O)c1ccccc1,1.54
15,CC(C)Cc1nc(N2CCOCC2)c(C#N)c2c1CCC2,1.97
16,O=C(CS(=O)(=O)Cc1ccccc1)NCC1CCCO1 (stereo unspecified),1.1
17,N#Cc1c(N)sc2c1CCN(C(=O)OCc1ccccc1)C2,1.12
18,Cn1cccc1Cc1nnc(SCC(=O)NCCc2ccccc2)n1-c1ccc(F)cc1,1.12
19,CCOC(=O)c1sc(NC(=O)C(CC)Sc2nccn2C)nc1C (stereo unspecified),1.08
20,O=C1c2ccccc2-c2ncnc3c(N4CCOCC4)cc(N4CCOCC4)c1c23,1.04
21,COCCNC(=O)c1snc2ccc(Cl)cc12,1.2
22,O=c1cc(Cn2nnc(-c3ccc(Cl)cc3)n2)nc2sccn12,1.22
23,COc1cc(OC)cc(C(=O)Nc2ncc3c(n2)CC(C)(C)CC3=O)c1,1.1
24,CCOc1ccccc1-n1c(SCC(=O)N2CCCC2)nnc1-c1ccoc1C,1.07
25,COc1ccc(-n2nnc3c(=O)n(CC(=O)N4CCC(Cc5ccccc5)CC4)cnc32)cc1,1.08
